Shown are actives, neighbours in structure and some others; about 1.6% of the full set was active somewhere.
KCNQ2 inh = inhibitors of rat KCNQ2 potassium channel; O88943; CHO-K1 KCNQ2, FluxOR thallium flux, 20 min; stronger effect = lower value; B-score at 10 µM; hit rate 1.1% among 310,000; AID 2156;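 active = fluorescence ratio B-score at most minus 3 library SDs, with starting brightness B-score within 2 library SDs, cut at about -5.5 in these data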
Target sequence (O88943 whole entry, looked up): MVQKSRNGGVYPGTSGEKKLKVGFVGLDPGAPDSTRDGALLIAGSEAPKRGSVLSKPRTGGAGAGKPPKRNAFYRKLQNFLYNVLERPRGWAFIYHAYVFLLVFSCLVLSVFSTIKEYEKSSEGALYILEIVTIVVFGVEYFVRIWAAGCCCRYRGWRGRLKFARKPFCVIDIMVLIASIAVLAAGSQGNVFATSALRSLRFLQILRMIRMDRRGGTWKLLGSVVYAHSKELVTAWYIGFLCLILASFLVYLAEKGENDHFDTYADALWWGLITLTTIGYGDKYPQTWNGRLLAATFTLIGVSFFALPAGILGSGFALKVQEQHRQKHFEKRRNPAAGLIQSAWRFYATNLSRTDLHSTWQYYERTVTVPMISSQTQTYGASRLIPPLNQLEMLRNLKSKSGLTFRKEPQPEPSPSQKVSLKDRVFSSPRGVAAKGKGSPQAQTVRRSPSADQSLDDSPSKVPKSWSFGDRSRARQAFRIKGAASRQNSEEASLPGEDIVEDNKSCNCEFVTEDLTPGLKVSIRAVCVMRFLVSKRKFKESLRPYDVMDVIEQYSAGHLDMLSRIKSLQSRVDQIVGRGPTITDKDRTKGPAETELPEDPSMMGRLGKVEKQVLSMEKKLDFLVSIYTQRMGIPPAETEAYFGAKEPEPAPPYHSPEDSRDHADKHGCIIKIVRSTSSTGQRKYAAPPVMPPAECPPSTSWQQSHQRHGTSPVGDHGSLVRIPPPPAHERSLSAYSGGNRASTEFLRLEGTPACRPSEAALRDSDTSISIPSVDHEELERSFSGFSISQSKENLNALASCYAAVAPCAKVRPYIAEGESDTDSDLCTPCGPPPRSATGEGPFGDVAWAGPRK
KCNQ2 pot = enhances the rat KCNQ2 potassium channel; hit rate 0.54% among 310,000; O88943; CHO-K1 KCNQ2, FluxOR thallium flux fluorescence; stronger effect = higher value; AID 2239; B-score at 10 µM;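 active = fluorescence ratio B-score at least 3 SD of library B-scores, with initial fluorescence B-score within 3 of them, cut at about 5.3 in these data; same plate scores as AID 2156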;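 also: B-score of peak minus minimum over baseline fluorescence ratio after K+ and Tl+ stimulus; positive B-score means potentiation of KCNQ2 with more thallium influx and brighter signal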
Of the large screens only hits and unclear results are named; the others gave an inactive call.

CN(C)Cc1ccc(CNC(=O)COc2ccc3ccccc3c2)cc1	none
Cc1cc(C)cc(N(CCC#N)C(=O)CSC2=Nc3ccccc3C3CC=NN23)c1 (stereo unspecified)	KCNQ2 inh -6.1
COc1ccc(NC(=O)COC(=O)CCc2ccccc2)c(OC)c1	none (no result: KCNQ2 pot)
Cc1cccc(C=Nc2ccc3c4c(cccc24)CC3)c1O	none (no result: KCNQ2 pot)
Cc1cnc(NC(=O)C2CC=CCC2)s1 (stereo unspecified)	none (no result: KCNQ2 pot)
Cc1ccc(Cl)cc1NS(=O)(=O)c1ccc2oc(=O)ccc2c1	none (no result: KCNQ2 pot)
CC1CCCC(NCC(=O)Nc2ccc(C(N)=O)cc2)C1C (stereo unspecified)	none
O=C(CSc1nc2ccccc2s1)N1c2ccccc2Sc2ccc(C(F)(F)F)cc21	KCNQ2 inh -6.5
CC(OC(=O)c1ccccc1)C(=O)NCCC1=CCCCC1 (stereo unspecified)	none
CCCCS(=O)CC(COc1ccc(Cl)cc1)OC(=O)c1ccccc1 (stereo unspecified)	KCNQ2 inh -5.8
COc1ccc(NC2CCCN(C(=O)COc3ccc(Cl)cc3C)C2)cc1OC (stereo unspecified)	KCNQ2 inh -6.13
CN(C)NC(=S)NC1CCS(=O)(=O)C1 (stereo unspecified)	none (no result: KCNQ2 pot)
COc1cccc([C@@H]2Oc3ccc(OC)cc3C(=O)[C@H]2OC(=O)N[C@H](C)C2CCCCC2)c1	KCNQ2 inh -6.8
COc1cccc(/C=N/Nc2ncnc3scc(-c4ccccc4)c23)c1OC	KCNQ2 inh -6
CC(C)N(Cc1ccccc1)C(=O)CCc1ccccc1	none (no result: KCNQ2 pot)
CN1c2ccccc2C(C)(C)C12C=Nc1c(ccc3ccccc13)O2 (stereo unspecified)	KCNQ2 inh -5.71
Cc1ccc(S(=O)(=O)NCC(=O)N(c2ccccc2)C(C(=O)NCc2ccccc2)c2ccco2)cc1 (stereo unspecified)	KCNQ2 inh -6.89
CCc1cc(/C(Cc2ccccn2)=N\O)c(O)cc1O	none (no result: KCNQ2 pot)
O=C1OCCC1Sc1nc2ccccc2c(=O)n1Cc1ccc(F)cc1 (stereo unspecified)	KCNQ2 pot 6.3
Cc1cc(C)c(C)c(S(=O)(=O)N(C)C2CCN(C)CC2)c1C	none (no result: KCNQ2 pot)
Cc1cccc(OC(C)C(=O)N2CCN(Cc3ccc4c(c3)OCO4)CC2)c1 (stereo unspecified)	none
COc1ccc(N(C)C(=O)CCC(=O)Nc2ccc3nc(N4CCOCC4)cc(C)c3c2)c(OC)c1	KCNQ2 inh -7.8
c1ccc2oc(-c3ccc(Nc4nc(N5CCCC5)nc(N5CCOCC5)n4)cc3)nc2c1	none
CCN(CC)S(=O)(=O)c1cccc(C(=O)OCC(=O)NCc2ccccc2OC)c1	KCNQ2 inh -6.5
Cn1c(CSc2ccccc2)c(C#N)c2ccccc21	none
O=C(CSCc1ccc(Br)cc1)NCCc1ccccc1	KCNQ2 inh -5.54
CC(C)NC(=O)NC(=O)COC(=O)c1ccc([N+](=O)[O-])cc1Cl	none (no result: KCNQ2 pot)
COc1ccccc1-n1c(SC)nc2c(sc(=S)n2-c2ccccc2)c1=O	none
O=C(NNC(=O)c1ccc2ncccc2c1)c1ccc(Cl)cc1	KCNQ2 pot 8.05
Cc1cccc2c1-c1sc(C(=O)N3CCc4ccccc4C3)cc1CO2	KCNQ2 inh -5.6
CCc1ccc(NC(=O)c2ccc3c(c2)C(=O)N(CCOC)C3Nc2ccc(CC)cc2)cc1 (stereo unspecified)	none (no result: KCNQ2 pot)
CCCSc1cc(NCCOC(=O)CCC)c([N+](=O)[O-])c2nonc12	none (no result: KCNQ2 pot)
O=C(O)C1C2CCC(C2)C1C(=O)NCCc1ccccc1 (stereo unspecified)	none
Cc1cccc(NC(=O)CCS(=O)(=O)c2cc3c(cc2Cl)NC(=O)CO3)c1	none
CC(C)(CN1CCN(C(c2ccccc2)c2ccccc2)CC1)NS(=O)(=O)c1ccccc1	none
CCOC(=O)N1CCN(C(=O)CCc2ccc(S(=O)(=O)NC(C)(C)C)cc2)CC1	none
COCc1cc(CN2CCCC(C(=O)Nc3cccc(-n4cnnn4)c3)C2)ccc1OC (stereo unspecified)	none
CC(C)N=C(NS(=O)(=O)NC(=O)c1ccccc1)c1ccccc1	none
Cc1cc(Nc2cccc([N+](=O)[O-])c2)c2cccc(C)c2n1	none (no result: KCNQ2 pot)
Cc1ccc(S(=O)(=O)NCCC(=O)N2CCCCCC2)cc1	none
CC1(C)C(C=C(Cl)Cl)C1C(=O)N1CCN(c2ccccc2)CC1 (stereo unspecified)	KCNQ2 inh -5.68
CC(NC(=O)c1c(O)c2ccccc2n(C)c1=O)c1ccccc1 (stereo unspecified)	KCNQ2 inh -5.8
COc1ccc(CC(O)COS(N)(=O)=O)cc1 (stereo unspecified)	none
Cc1ccc(NC(=O)c2cccs2)cc1	none
N#Cc1ccc(CSCC(=O)NN=C2CCCC2)cc1	none (no result: KCNQ2 pot)
ClC(Cl)(Cl)c1nc2ccccc2n2nncc12	none (no result: KCNQ2 pot)
COc1ccccc1-c1nc2cc(Cl)ccc2c(=O)n1O	none (no result: KCNQ2 pot)
Cc1nn(-c2ccccc2Cl)c(Cl)c1/C=N/Nc1cccc(C(=O)O)c1	none
Cc1nc(-c2ccc(S(=O)(=O)NCc3cccnc3)s2)cs1	none
CC(C)C(NC(=O)c1c(F)cccc1F)C(=O)NC1CC(C)(C)NC(C)(C)C1 (stereo unspecified)	none
S=C(NCCCN1CCOCC1)Nc1cccc(-c2nnc3n2CCCCC3)c1	none
CC1(c2ccccc2)CC(C)(C)N2C(=O)C3(C(C#N)=C(N)Oc4cc(O)ccc43)c3cccc1c32 (stereo unspecified)	none
CC1(C)CC2CC(C)(CN2C(=S)NC(=O)c2ccccc2Cl)C1 (stereo unspecified)	KCNQ2 pot 10.3
CCn1c(SCC(=O)c2ccc(Cl)cc2)nnc1-c1cccs1	none
CCOC(=O)/C(=C/c1ccco1)NC(=O)c1ccc(Br)o1	none
O=C(COc1ccccc1[N+](=O)[O-])N(Cc1cccc(Br)c1)C1CCS(=O)(=O)C1 (stereo unspecified)	none (no result: KCNQ2 pot)
CCOc1ccc2nc(/N=C/c3c(C)[nH]n(-c4ccccc4)c3=O)sc2c1	KCNQ2 pot 20
Nc1ccc(C(=O)N/N=C2\CCCc3c2[nH]c2ccccc32)cc1	none
COc1ccc(Nc2ncnc3ccccc23)cc1	none
CNC(=O)/C(C#N)=C/c1cccc(Oc2ccccc2)c1	KCNQ2 inh -5.9
O=C(/C=C/c1ccc(F)cc1)c1ccccc1Br	none (no result: KCNQ2 pot)
CC(C)c1ccc(OCC(=O)Nc2ccc3oc(=O)ccc3c2)cc1	none (no result: KCNQ2 pot)
O=C(NC1CCCN(CCc2ccccc2)C1)C1CCCC1 (stereo unspecified)	KCNQ2 inh -6.8
O=C(CCNC(=O)c1ccccc1Cl)NCC(c1ccc(F)cc1)N1CCOCC1 (stereo unspecified)	none (no result: KCNQ2 pot)
COc1ccccc1CNC(=O)C(C)n1cccc1C(=O)c1ccccc1 (stereo unspecified)	KCNQ2 inh -5.71
CC(C)CC(NC(=O)C(CO)NC(=O)C1CCC(=O)N1)C(N)=O (stereo unspecified)	none (no result: KCNQ2 pot)
COc1ccc(OCCN(C)Cc2ccccc2)cc1	none (no result: KCNQ2 pot)
O=C(NCCc1ccncc1)c1ccc2nc(Cc3cccc(Cl)c3)oc2c1	none (no result: KCNQ2 pot)
CC(Cl)C(=O)Nc1ncc(C(F)(F)F)cc1Cl (stereo unspecified)	none
CCc1cc2c(=O)n(-c3ccc(C)cc3)cnc2s1	none (no result: KCNQ2 pot)
Cc1ccc(N=Cc2cc(Br)cc(Cl)c2O)cc1	KCNQ2 pot 12.3
CCOC(=O)c1cc2c(OC)ccc(OC)c2n1CC(=O)c1ccccc1	none
COc1ccc(OCC(=O)Nc2ccc3nc(C)sc3c2)cc1	KCNQ2 inh -9.6
Clc1ccccc1Cn1c(/C=C/c2ccco2)nc2ccccc21	KCNQ2 inh -7.05
COc1ccc(-c2csc(NCCc3nc4cc(Cl)c(Cl)cc4n3CCCO)n2)cc1	none (no result: KCNQ2 pot)
